Among all 69,000 compounds or so, about 950 (1.4%) showed an effect of 50% or more. This is one part of a sample in which strong results are shown more often than they occur.
Each molecule was assayed on Mycobacterium tuberculosis (assay: Cornell M. t heat shock assay; further: in the data most compounds retested in dose-response had high values).
Format: functional, organism-based
Parameters: dose or concentration left out as unconfirmed

SMILES	Percent Effect [%]
CCN(Cc1nc(COC)no1)C(=O)CCn1c(C)cc2ccccc21	35.71
O=C(Nc1cc(Cl)ccn1)c1nc(N2CCCC2)ncc1Cl	5.327
O=C(c1cc(-c2ccn(CC3CC3)n2)n2ccccc12)N1CCCO1	3.9
Cc1nonc1OCCNc1ncnc2sc3c(c12)CCNC3	19.66
COCCO[C@H]1CCN(Cc2cccnc2)[C@H]1Cc1cccnc1.O=C(O)C(F)(F)F.O=C(O)C(F)(F)F.O=C(O)C(F)(F)F	-30.96
Cc1cc(C2CCCN(CC(=O)N3CCc4ccccc43)C2)n[nH]1 (configuration not stated)	-11.71
Cc1cn2c(n1)C(CNCc1ccc(C)s1)CCC2 (configuration not stated)	-22.18
CC(C)c1n[nH]c(C(=O)Nc2ccccn2)c1Br	-0.4918
c1cc(-c2cncnc2)cc(-c2ccn(CC3CCNC3)n2)c1 (configuration not stated)	8.343
Cc1cc(CN2CCC(CNC(=O)Cc3ccc(F)cc3)C2)[nH]n1 (configuration not stated)	-9.663
CN1CCN(C(=O)c2csnn2)c2ccccc21	-18.09
CN1CCC(c2nc3ccc(-c4cccc(F)c4)cn3n2)CC1.O=C(O)C(F)(F)F	3.867
CCCc1ccc(N2CCN(Cc3nc4ccccc4n3C)CC2)cc1	103
Cn1cc(-c2cnc(N3CCOCC3)nc2)cc1C(=O)NCCO.O=C(O)C(F)(F)F	10.75
COc1cccc(CN2C[C@@H]3COC[C@]3(CNC(=O)C3CC3)C2)c1.O=C(O)C(F)(F)F	18.07
CNc1cc(C2CN(Cc3csc(C)n3)CCO2)nc(C)n1 (configuration not stated)	-32.62
CC(C)c1noc(CS(=O)(=O)CC(=O)NCC(F)(F)F)n1	45.89
c1ccc(-c2nc3c(c(NCCn4cccc4)n2)CCNCC3)nc1	-4.2
Cc1cc(=O)[nH]c(-n2nc(C)c(CCC(=O)NCc3ccco3)c2C)n1	61.79
O=C(c1ccco1)N1C(CN2CCOCC2)[C@]2(O)CC[C@H]1CC2 (some centres not stated)	30.59
OC1(CN2CCCCC2)CCN(Cc2c[nH]c(CC3CCCC3)n2)C1 (configuration not stated)	56.92
CC(C)CCOCCNC(=O)Nc1cc(C(F)(F)F)c[nH]c1=O	62.92
Cc1cnn(CCNCc2csc(-c3ccc(F)cc3)n2)c1	22.16
O=C1CN(C(=O)c2ccc(F)cc2)CC(O)CN1Cc1cccs1 (configuration not stated)	62.26
Cl.FC(F)CNc1cnc(C2CCNCC2)cn1	9.975
O=C(O)C(F)(F)F.O=C(c1cscn1)N1CC[C@@H]2[C@@H]1CCN2CC1CCOCC1	39.35
Cc1nc2ccccc2nc1CN1CCCCC1Cn1cccn1 (configuration not stated)	5.148
